Rows were chosen to be rich in hits. Some 6.5% of all compounds tested hit in one or more screens of this group.
LASV entry inh: Lassa virus entry inhibition; Lassa virus pseudotype entry inhibition, cell reporter; Potency, µM (top dose mostly 37.9 µM), without a hit: top-dose activity change, negative = inhibition, actives largely listed as inhibitors; 300,000 tested, 1.2% active; calls by dose curve; tested in HEK293 cells; further: potency means the concentration at half of the fitted maximal effect; nearly all actives have a fitted effect of over 50% in size
VACV Venus inh: vaccinia inhibition (Venus reporter). 330,000 tested, 0.46% active. Potency, µM (doses to about 36.5 µM), without a hit: at the top dose activity change, negative = inhibition, hits mostly inhibitors. Vaccinia virus Venus reporter expression, fluorescence; calls by dose curve; tested in A549 cells; further: potency means the concentration at half of the fitted maximal effect; nearly all actives have a fitted effect of over 30% in size
HCMV inh: blocks human cytomegalovirus replication | HFF cells, HCMV-luciferase reporter, 72 h; stronger effect = lower value | activity change, negative = inhibition, % at 57.5 µM | 410,000 tested, 4.5% active | AID 1259415; in the data active means activity change below about -60%; inconclusive means no clear call, values can overlap the other calls; inactive means above about -39%
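After 16 h attachment at 37C, HFF cells received test compound and HCMV-luciferase (1 PFU/cell); reporter luminescence read 72 h later, data normalized against buffer-only and known inhibitor Salinomycin.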
FMDV inh: antivirals against foot and mouth disease virus | Potency, µM (top dose mostly 57.9 µM), for the others: at the top dose activity change, negative = inhibition, most hits filed as inhibitors | 410,000 tested, 1.2% active | FMDV antiviral cell-based qHTS; calls by dose curve; tested in HEK293T cells; further: read-out not given here; potency means the concentration at half of the fitted maximal effect; nearly all actives have a fitted effect of over 45% in size
MARV entry inh: inhibitors of Marburg virus binding or cell entry; Marburg virus pseudotyped entry inhibition, cell reporter; 300,000 tested, 1.8% active; Potency, µM (titrated, usually from 37.8 µM), for the others: at the top dose activity change, negative = inhibition, usual class: inhibitors; calls by dose curve; tested in HEK293 cells; further: potency means the concentration at half of the fitted maximal effect
Vaccinia mCherry: vaccinia inhibition (mCherry reporter). Vaccinia virus mCherry reporter infection, fluorescence. Potency, µM (highest dose often 36.5 µM), inactives show at the highest dose activity change, negative = inhibition, hits mostly inhibitors. 310,000 tested, 0.63% active; calls by dose curve; tested in A549 cells; further: potency means the concentration at half of the fitted maximal effect; nearly all actives have a fitted effect of over 35% in size
* marks the source's active call; other numbers are inactive results; i = inactive; ? = inconclusive; · = no result given; ! = a repeat was not active; [ ] = remark or other dose. On the % scale 0 is the no-effect control and ±100 the full control effect.

SMILES	LASV entry inh	VACV Venus inh	HCMV inh	FMDV inh	MARV entry inh	Vaccinia mCherry
C[C@H](O)[C@@H]1C(=O)N2CCc3ccc(N4CCN(C)CC4)cc3[C@@H]2C[C@@H]1N(C)C(=O)c1ccc(C#N)cc1	·	1%	15	-19%	·	1%
COCCNC(=S)NN=C1CCCCCC1	·	·	-115*	4%	·	·
Cc1cc(/C=C2/C(=O)NN(c3ccccc3)C2=O)c(C)n1-c1cccc(O)c1	4µM*	-9%	?	45µM*	?	-9%
c1ccc(-c2nc(-c3ccncc3)no2)cc1	0%	-5%	7	38%	6%	-14%
Cc1ccccc1C(=O)/C(C#N)=N/Nc1c(C)n(C)n(-c2ccccc2)c1=O	?	?	-88*	-32%	?	?
c1ccc(-c2cc3c(Nc4cccnc4)nccc3[nH]2)cc1	·	·	11	·	·	·
CCCCNC(=O)C1(C)CCCCN1C(=O)c1ccc2sccc2c1 (stereo unspecified)	·	-5%	-1	0%	·	39%
COc1ccccc1-c1noc2nc(N(C)Cc3ccc(F)cc3)ccc12	·	·	-9	·	·	·
COc1ccc(S(=O)(=O)N2CCN(c3ccc(Cl)c(Cl)c3)CC2)c2ccccc12	1%[46.1 µM]	4%	26	-4%	?	-1%
Oc1cc(O)cc(/C=C/c2ccc(O)c(O)c2)c1	4.1µM*	-16%	117	?	?	-25%
CC1CCCN(C(=O)c2ccc(CNc3c(N4CCCCC4)c(=O)c3=O)cc2)C1 (stereo unspecified)	·	-7%	-30	-22%	·	8%
CCOc1ccc(N2C(=O)C(c3nnnn3Cc3ccccc3)N(CCOC)C2=O)cc1 (stereo unspecified)	·	·	-21	·	·	·
O=C(c1nnsc1S(=O)c1ccc(Cl)cc1)N1CCOCC1 (stereo unspecified)	?	?	-98*	35µM*	?	?
O=C(Nc1nnc(C(F)(F)F)s1)c1ccc(Br)s1	?	?	?	-5%	?	10µM*
O=C1C=C(c2cccc(Br)c2)C[C@@H](c2ccc3c(c2)OCO3)C1	·	-6%	-9	-7%	·	?
Cc1ccc(NC(=S)Nc2cccnc2)c(S(=O)(=O)N2CCCCC2)c1	?	-4%	-75*	-19%	?	-2%
CCNc1nc(NCC)n2c(SCC(=O)Nc3cccc(Cl)c3)nnc2n1	?	?	·	-21%	-10%	?
Cc1ccccc1Nc1oc(-c2ccccc2)nc1C=Cc1ccccc1	·	·	·	·	-21%[14.2 µM]	·
C[C@H]1CCC/C=C/C2C[C@H](O)CC2[C@H](O)/C=C/C(=O)O1 (stereo partly specified)	1.2µM*	?	·	-24%	0.37µM*	?
CC(C)C[C@@H](CN1CCC[C@@H]1CN1C(=S)NC[C@@H]1Cc1ccc(O)cc1)N1C[C@H](Cc2ccc(O)cc2)N(CC2CCCCC2)C1=S	·	-29%	-100*	-17%	·	-22%
CN(C)CCCN(C(=O)c1ccc(Br)s1)c1nc2cc3c(cc2s1)OCO3	·	13µM*	-103*	-23%	·	10µM*
C[C@]12CCC(=O)C=C1CC[C@@H]1C2[C@H](O)C[C@]2(C)C(=O)CCC12 (stereo partly specified)	·	·	32	5%	·	·
CCN(CC)c1nn2c(=O)c(C(=O)NCCc3ccc(C)cc3)cnc2s1	?	-13%	-64*	?	·	-8%
COCC(=O)Nc1cc(C(=O)N2CCN(c3ccc(Cl)cn3)CC2)c2c(c1)nc(C1CCC1)n2C	·	5%	·	-11%	·	-1%
Cc1ccccc1CN1CCc2nnc(C(C)NC(=O)C3CCN(C)CC3)n2CC1 (stereo unspecified)	·	0%	·	4%	·	i
SMILES	LASV entry inh	VACV Venus inh	HCMV inh	FMDV inh	MARV entry inh	Vaccinia mCherry
CCN(C(=O)COC(=O)/C=C/c1cnc2ccccc2n1)c1ccccc1	·	·	-89*	-26%	·	·
CC1CC(C)CN(CCCSc2ccccc2)C1 (stereo unspecified)	?	-15%	-4	-2%	2.9µM*	-23%
CC1CC(C)(O)CC(C(O)CC2CC(=O)NC(=O)C2)C1=O (stereo unspecified)	0.4µM*	35µM*	-75*	?	0.1µM*	?
CC12CCC(O)CC1CCC1C2CCC2(C)C(C3=CC(=O)OC3)CCC12O (stereo unspecified)	0.45µM*	0.89µM*	-99*	?	0.28µM*	?
CC1(C(=O)N/N=C/c2ccc([N+](=O)[O-])o2)CC1(Br)Br (stereo unspecified)	13µM*	6.3µM*	-60*	-20%	?	?
Cc1nnnn1/C(=C\c1ccccc1)C(=O)OCC(=O)Nc1ccc(Cl)cc1F	20µM*	?	-95*	28µM*	?	-23%
O=C(NCCc1nnc2n1CCN(Cc1c(F)cccc1F)CC2)c1ccco1	·	-1%	·	-20%	·	-2%
COc1ccc(C(=O)/C=C/c2ccc(O)cc2)cc1	·	-5%	33	30%	·	i
Cc1cccc2cc3c(nc12)SC(=NCC1CCCO1)N(Cc1ccco1)C3 (stereo unspecified)	?	-13%	·	?	?	-20%
O=S(=O)(N(Cc1ccccc1)[C@@H](CO)Cc1ccccc1)N(Cc1ccccc1)[C@@H](CO)Cc1ccccc1	·	-27%	5	-25%	·	-6%
CN(C)S(=O)(=O)Oc1ccc(C(=O)Nc2cccc(C(F)(F)F)c2)cc1	·	·	-76*	14µM*	·	·
Nc1ccccc1C=C1Cc2ccccc2C1=O	?	-16%	5	-48%	7.9µM*	-20%
CN1CCCN(c2cc(-c3ccc4ccccc4c3)nc3ccnn23)CC1	·	43%	-91*	0%	·	8%
CCCC(O)(c1ccccc1)C(CN1CCOCC1)c1ccccc1 (stereo unspecified)	·	·	?	-22%	·	·
O=C(Nc1cccnc1Cl)c1cc([N+](=O)[O-])ccc1Cl	?	-8%	-75*	-14%	?	-19%
Cc1cc(F)ccc1NC(=O)Cn1nc(N2CCN(c3ccccc3)CC2)ccc1=O	-6%[46.1 µM]	-8%	-26	-19%	·	-1%
C/C(CCN1CCc2nc(-c3ccccc3)c(-c3ccccc3)cc2C1)=N\OC[C@@H](O)[C@H]1O[C@@H]2OC(C)(C)O[C@@H]2[C@H]1O	·	·	·	·	26%[14.2 µM]	·
CC(C)CNC(=O)c1cn(C2CCN(Cc3nc4ccccc4s3)CC2)nn1	·	0%	·	-10%	·	i

Screens: PubChem, National Center for Advancing Translational Sciences (NCATS)
